# Measured values taken from paper PMC7862700, “An all-to-all approach to the identification of sequence-specific readers for epigenetic DNA modifications on cytosine”.
# Experiments:
# Assay in all cases: DAPPL (digital affinity profiling via proximity ligation, sequencing); 10 mM Tris-HCl pH 7.5, 50 mM NaCl, 1 mM DTT, 4% glycerol, room temperature, 30 min; GST-TFs on glutathione beads, 16-mer random dsDNA library, 0.1% formaldehyde crosslink after washing; high values mean tight binding
# Conditions in all cases: protein: recombinant; tags: N-terminal GST; dsDNA, one strand shown
# FLI1 = target: T1, FLI1 (Homo sapiens, UniProt Q01543 1-452)
# T1 sequence: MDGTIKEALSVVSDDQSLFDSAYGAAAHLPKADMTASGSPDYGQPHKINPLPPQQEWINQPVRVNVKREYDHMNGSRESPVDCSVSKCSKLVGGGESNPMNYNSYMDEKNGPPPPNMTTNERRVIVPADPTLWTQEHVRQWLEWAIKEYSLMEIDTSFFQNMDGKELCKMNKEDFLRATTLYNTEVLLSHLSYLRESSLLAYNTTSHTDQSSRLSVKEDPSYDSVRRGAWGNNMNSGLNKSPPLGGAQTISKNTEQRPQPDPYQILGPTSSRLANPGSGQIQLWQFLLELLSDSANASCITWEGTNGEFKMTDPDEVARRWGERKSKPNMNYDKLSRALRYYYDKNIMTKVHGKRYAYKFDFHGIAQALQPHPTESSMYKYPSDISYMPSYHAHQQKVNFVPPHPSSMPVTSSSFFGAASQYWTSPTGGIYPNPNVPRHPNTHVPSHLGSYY
# Outline: (§1)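 Each value of binding signal is a hexamer's read frequency for a factor divided by the same hexamer's frequency in the tag-only sample. Barcoded, bead-captured GST fusions of human transcription factors made in yeast were pooled with that sample and incubated with 200 nmole of a random double-stranded 16-mer DNA library in Tris/NaCl/DTT/glycerol buffer at room temperature for 30 min. Washing, 0.1% formaldehyde crosslinking, proximity ligation, PCR and Illumina NextSeq500 sequencing followed.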
# ELK1 = target: T2, ELK1 (Homo sapiens, UniProt P19419 1-428)
# T2 sequence: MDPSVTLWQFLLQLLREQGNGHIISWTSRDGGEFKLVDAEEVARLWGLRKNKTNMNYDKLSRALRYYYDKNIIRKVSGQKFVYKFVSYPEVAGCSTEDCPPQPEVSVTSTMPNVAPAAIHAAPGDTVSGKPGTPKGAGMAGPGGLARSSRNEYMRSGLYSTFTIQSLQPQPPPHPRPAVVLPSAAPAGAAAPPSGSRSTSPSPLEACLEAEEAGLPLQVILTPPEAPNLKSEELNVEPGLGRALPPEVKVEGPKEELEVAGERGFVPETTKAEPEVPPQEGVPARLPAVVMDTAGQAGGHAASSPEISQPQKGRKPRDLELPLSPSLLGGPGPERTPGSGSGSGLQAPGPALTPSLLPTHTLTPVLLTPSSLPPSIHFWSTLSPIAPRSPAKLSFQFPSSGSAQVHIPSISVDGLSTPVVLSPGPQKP
# Outline: as §1
# GABPA = target: T3, GABPA (Homo sapiens, UniProt Q06546 1-454)
# T3 sequence: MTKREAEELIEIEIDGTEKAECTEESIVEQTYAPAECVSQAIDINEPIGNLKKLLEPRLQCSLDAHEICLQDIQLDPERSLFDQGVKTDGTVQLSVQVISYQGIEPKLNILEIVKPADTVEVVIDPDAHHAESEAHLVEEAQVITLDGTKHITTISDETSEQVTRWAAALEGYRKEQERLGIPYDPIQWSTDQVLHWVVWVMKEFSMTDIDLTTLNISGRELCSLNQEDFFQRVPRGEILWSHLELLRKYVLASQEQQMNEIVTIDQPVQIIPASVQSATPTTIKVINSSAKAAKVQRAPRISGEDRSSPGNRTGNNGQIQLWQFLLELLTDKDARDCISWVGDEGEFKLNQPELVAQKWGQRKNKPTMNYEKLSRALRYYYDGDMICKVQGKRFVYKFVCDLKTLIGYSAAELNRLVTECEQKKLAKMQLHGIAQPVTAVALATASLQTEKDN
# Outline: as §1
# ERG = target: T4, ERG (Homo sapiens, UniProt P11308 1-479)
# T4 sequence: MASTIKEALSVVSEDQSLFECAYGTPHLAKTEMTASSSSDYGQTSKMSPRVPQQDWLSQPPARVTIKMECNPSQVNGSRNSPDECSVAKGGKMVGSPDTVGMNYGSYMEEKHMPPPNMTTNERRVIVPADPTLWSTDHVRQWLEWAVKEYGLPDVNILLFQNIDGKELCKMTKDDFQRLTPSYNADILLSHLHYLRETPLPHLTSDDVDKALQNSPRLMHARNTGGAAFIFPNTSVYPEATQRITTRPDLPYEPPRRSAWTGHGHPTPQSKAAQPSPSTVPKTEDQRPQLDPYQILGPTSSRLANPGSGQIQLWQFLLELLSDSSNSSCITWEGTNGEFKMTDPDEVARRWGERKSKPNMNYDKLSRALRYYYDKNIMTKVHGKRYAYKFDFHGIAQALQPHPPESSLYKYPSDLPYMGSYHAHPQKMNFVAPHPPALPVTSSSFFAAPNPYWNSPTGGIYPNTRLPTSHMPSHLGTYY
# Outline: as §1
# ELF1 = ELF1 (Homo sapiens, UniProt P32519 1-619)
# Sequence of ELF1 (P32519 whole entry): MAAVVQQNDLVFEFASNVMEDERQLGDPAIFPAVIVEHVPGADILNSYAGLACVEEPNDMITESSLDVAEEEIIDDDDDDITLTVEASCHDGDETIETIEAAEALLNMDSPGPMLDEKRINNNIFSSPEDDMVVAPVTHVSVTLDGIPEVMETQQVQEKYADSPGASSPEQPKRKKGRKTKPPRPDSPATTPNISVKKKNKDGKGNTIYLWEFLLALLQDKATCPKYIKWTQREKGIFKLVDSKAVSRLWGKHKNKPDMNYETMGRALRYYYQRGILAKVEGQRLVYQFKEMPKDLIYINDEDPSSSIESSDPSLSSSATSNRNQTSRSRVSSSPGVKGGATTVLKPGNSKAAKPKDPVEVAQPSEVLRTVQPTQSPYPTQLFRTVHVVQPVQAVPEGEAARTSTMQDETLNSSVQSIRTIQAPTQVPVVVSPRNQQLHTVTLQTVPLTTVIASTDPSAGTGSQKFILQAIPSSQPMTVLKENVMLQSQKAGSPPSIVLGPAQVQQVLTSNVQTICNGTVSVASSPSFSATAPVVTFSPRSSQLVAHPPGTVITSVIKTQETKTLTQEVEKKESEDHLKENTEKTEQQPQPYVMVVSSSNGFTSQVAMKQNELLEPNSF
# Outline: as §1
# EHF = target: T5, EHF (Homo sapiens, UniProt Q9NZC4 1-300)
# T5 sequence: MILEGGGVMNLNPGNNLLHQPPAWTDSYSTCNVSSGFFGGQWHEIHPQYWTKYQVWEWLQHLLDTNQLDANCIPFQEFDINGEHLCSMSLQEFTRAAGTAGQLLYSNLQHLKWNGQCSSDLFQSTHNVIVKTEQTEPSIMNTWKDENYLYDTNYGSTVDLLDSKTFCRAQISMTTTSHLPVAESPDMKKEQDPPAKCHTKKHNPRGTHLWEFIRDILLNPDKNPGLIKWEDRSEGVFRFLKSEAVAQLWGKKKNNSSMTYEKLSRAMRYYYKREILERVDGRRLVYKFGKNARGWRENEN
# Outline: as §1
# SPI1 = SPI1 (Homo sapiens, UniProt P17947 1-270)
# Outline: as §1
# SPIB = SPIB (Homo sapiens, UniProt Q01892 1-262)
# Sequence of SPIB (Q01892 whole entry): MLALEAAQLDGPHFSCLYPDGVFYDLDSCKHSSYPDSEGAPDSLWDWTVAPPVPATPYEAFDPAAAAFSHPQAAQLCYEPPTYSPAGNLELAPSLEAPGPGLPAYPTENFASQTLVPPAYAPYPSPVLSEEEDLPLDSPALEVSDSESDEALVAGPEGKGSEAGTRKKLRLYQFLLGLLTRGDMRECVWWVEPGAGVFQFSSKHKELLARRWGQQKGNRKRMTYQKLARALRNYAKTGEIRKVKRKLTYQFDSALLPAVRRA
# Outline: as §1
# ELK3 = target: T6, ELK3 (Homo sapiens, UniProt P41970 1-407)
# T6 sequence: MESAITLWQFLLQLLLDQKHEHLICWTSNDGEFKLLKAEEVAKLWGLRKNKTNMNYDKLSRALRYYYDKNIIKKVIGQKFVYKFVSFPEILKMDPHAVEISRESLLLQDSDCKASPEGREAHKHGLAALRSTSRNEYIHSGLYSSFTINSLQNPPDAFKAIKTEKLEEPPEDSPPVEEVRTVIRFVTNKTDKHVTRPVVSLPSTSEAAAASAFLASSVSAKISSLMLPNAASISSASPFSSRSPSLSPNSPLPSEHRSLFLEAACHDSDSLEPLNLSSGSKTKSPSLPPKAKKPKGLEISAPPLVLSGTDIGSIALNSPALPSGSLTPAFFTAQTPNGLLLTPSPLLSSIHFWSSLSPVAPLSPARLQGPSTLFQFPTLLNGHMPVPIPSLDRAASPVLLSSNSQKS
# Outline: as §1
sequence,measurement,setting,value
TCGCTT,binding signal,FLI1,"1.22 fold enrichment (6-mer frequency, TF over GST control)"
same,binding signal,ELK1,"1.3 fold enrichment (6-mer frequency, TF over GST control)"
same,binding signal,GABPA,"1.23 fold enrichment (6-mer frequency, TF over GST control)"
same,binding signal,ERG,"1.18 fold enrichment (6-mer frequency, TF over GST control)"
same,binding signal,ELF1,"1.19 fold enrichment (6-mer frequency, TF over GST control)"
same,binding signal,EHF,"1.2 fold enrichment (6-mer frequency, TF over GST control)"
same,binding signal,SPI1,"1.08 fold enrichment (6-mer frequency, TF over GST control)"
same,binding signal,SPIB,"1.38 fold enrichment (6-mer frequency, TF over GST control)"
same,binding signal,ELK3,"1.18 fold enrichment (6-mer frequency, TF over GST control)"
